High-throughput results deposited in PubChem BioAssay by National Center for Advancing Translational Sciences (NCATS).
HT1080-NT tox – kills 2HG-producing HT-1080-NT fibrosarcoma cells | HT-1080-NT fibrosarcoma viability, CellTiter-Glo ATP luminescence, 48 h | Potency, µM (top dose mostly 46.1 µM), actives largely listed as cytotoxic | 360,000 compounds, 1.6% hits;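 further: NT is the 2HG producing partner of a matched IDH1 knockdown line; nearly all actives have a fitted effect of over 55% in size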
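Toxicity toward the 2HG-producing NT line was scored as %Activity, normalised to DMSO and no-cell wells, from CellTiter-Glo luminescence after 48 hours' treatment.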
DT40 TDP1 no CPT – qHTS for Inhibitors of human tyrosyl-DNA phosphodiesterase 1 (TDP1): qHTS in cells in absence of CPT; DT40 Tdp1-/- hTDP1 cells, no CPT, ATP luminescence, 48 h; Potency, µM (doses to about 46.2 µM), usual class: inhibitors; 420,000 compounds, 15% hits; further: nearly all actives have a fitted effect of over 55% in size
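Camptothecin absent (DMSO only). Human TDP1-complemented DT40 knockout cells, 400 cells/well, 37 °C for minimum 48 hr; ATP measured via CellTiter-Glo, 30 min dark incubation, luminescence.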
KB-3-1 tox – kills parental KB-3-1 adenocarcinoma cells; KB-3-1 viability, CellTiter-Glo ATP luminescence, 72 h; Potency, µM (top dose mostly 46.1 µM), most hits filed as cytotoxic; 400,000 compounds, 1.4% hits; further: nearly all actives have a fitted effect of over 60% in size
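KB-3-1 parental drug-naive adenocarcinoma cells in DMEM/10% FBS, incubated 72 h at 37 C with pin-transferred compounds across a concentration series. Viability by CellTiter-Glo luminescence; concentration-response curves fitted after normalization.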
HT1080 IDH1KD tx – kills HT-1080 cells with IDH1 knockdown | HT-1080 IDH1 knockdown viability, ATP luminescence, 48 h | Potency, µM (highest dose often 46.1 µM), usual class: cytotoxic | 360,000 compounds, 2% hits | AID 686971
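Luminescent ATP read-out (CellTiter-Glo, 10 min at room temperature) after 48 h compound exposure at 37 °C gave viability of IDH1-knockdown HT-1080 cells. Activity was normalised to DMSO and cell-free wells, then fitted as concentration-response curves.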
KB-V1 MDR tox – KB-V1 MDR subline cytotoxicity; KB-V1 MDR cells viability, CellTiter-Glo, 72 h; Potency, µM (doses to about 46.1 µM), most hits filed as cytotoxic; 400,000 compounds, 3.4% hits; further: nearly all actives have a fitted effect of over 60% in size
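Cytotoxicity toward P-gp-expressing KB-V1 cells was determined as loss of CellTiter-Glo luminescence after 72 h at 37 degrees C. Compounds were tested in quantitative HTS format across a concentration range, with curves fitted to normalized data.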
TDP1 cell CPT – DT40-hTDP1 cell growth loss with CPT; AID 686979; Potency, µM (titrated, usually from 46.2 µM), most hits filed as inhibitors; chicken DT40 Tdp1-/-;hTDP1 cells + 20 nM CPT, ATP luminescence, 48 h; 420,000 compounds, 12% hits; further: nearly all actives have a fitted effect of over 55% in size
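Cell growth measured by CellTiter-Glo luminescence after a minimum 48 h, 37 C compound exposure with 20 nM CPT in Tdp1-knockout DT40 cells stably expressing hTDP1, seeded 400/well; qHTS titration format.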
Of the large screens only hits and unclear results are named; the others gave an inactive call; ! = a repeat was not active. Shown are actives, neighbours in structure and some others; about 19% of the full set was active somewhere. The call rests on the fitted dose curve; in most records, active means well fitted curve in the direction sought with a large enough effect; inconclusive means small, poorly fitted or top-dose-only effect, or another doubt; inactive means no such curve, though single readings can be large; an effect the other way counts as inactive or inconclusive.

COc1ccc(CCNC(=O)Cn2c(=O)nc(-c3ccccc3F)c3cc(Cl)ccc32)cc1OC	none (no result: HT1080-NT tox, KB-3-1 tox, HT1080 IDH1KD tx, KB-V1 MDR tox)
Cc1cc(N2CCOCC2)ccc1/C=C1\SC(=O)N(C(C)C)C1=O	DT40 TDP1 no CPT inconclusive, TDP1 cell CPT inconclusive
CN1C(=S)N(c2ccccc2)C(=O)/C1=C/c1ccco1	DT40 TDP1 no CPT inconclusive, TDP1 cell CPT inconclusive
O=C1C2C(C(=O)N1/N=C/c1ccc(N3CCCCC3)o1)C1C=CC2C12CC2 (stereo unspecified)	DT40 TDP1 no CPT 14.6µM, KB-3-1 tox inconclusive, KB-V1 MDR tox inconclusive, TDP1 cell CPT 18.4µM
CC(C)c1ccccc1NC(=O)CNCCc1ccc(C(F)(F)F)cc1	DT40 TDP1 no CPT 26µM, KB-V1 MDR tox inconclusive, TDP1 cell CPT inconclusive
Cc1cc(C)cc(NC(=O)Cn2nnc(-c3ccccc3F)n2)c1	DT40 TDP1 no CPT inconclusive (no result: HT1080-NT tox, KB-3-1 tox, HT1080 IDH1KD tx, KB-V1 MDR tox)
Cc1sc(NC(=O)Cc2ccc3c(c2)OCO3)nc1-c1ccc2c(c1)CCN2C(=O)c1cccc(F)c1	DT40 TDP1 no CPT 9.2µM, TDP1 cell CPT 12µM
COc1ccc(NC(=O)CN(C)C(=O)/C=C/c2cn(-c3ccccc3)nc2-c2ccc(F)cc2)cc1	DT40 TDP1 no CPT 23.1µM, HT1080 IDH1KD tx inconclusive, TDP1 cell CPT inconclusive
COc1ccc(-c2cc(C(F)(F)F)n3nc(C(=O)Nc4cccc(C(F)(F)F)c4)c(Br)c3n2)cc1	DT40 TDP1 no CPT inconclusive, KB-V1 MDR tox inconclusive, TDP1 cell CPT 13µM (no result: HT1080-NT tox, HT1080 IDH1KD tx)
O=c1c2ccccc2nc(-c2ccccc2)n1Cc1ccco1	DT40 TDP1 no CPT inconclusive, KB-V1 MDR tox 12µM
O=S(=O)(c1ccccc1Br)N1CCN(c2ncccn2)CC1	KB-V1 MDR tox inconclusive
CCCc1nc2c3ccccc3ccn2c1CC(C)(C)C	HT1080-NT tox inconclusive, DT40 TDP1 no CPT 21µM, HT1080 IDH1KD tx inconclusive, TDP1 cell CPT 9.2µM
COc1ccc(OC)c(NC(=O)C2(C)CCN2C(C)C)c1 (stereo unspecified)	HT1080-NT tox inconclusive
COC(=O)c1sc2cccc(F)c2c1S(=O)(=O)N1CCN(c2cccc(C)c2)C(C)C1 (stereo unspecified)	DT40 TDP1 no CPT inconclusive, KB-V1 MDR tox inconclusive, TDP1 cell CPT inconclusive (no result: HT1080-NT tox, HT1080 IDH1KD tx)
NC(=S)N/N=C/c1c[nH]c2ccccc12	none
Cc1[nH]c2ccccc2c1C(c1ccccn1)N1CCC(C)CC1 (stereo unspecified)	DT40 TDP1 no CPT 20.6µM, KB-3-1 tox 18.4µM, KB-V1 MDR tox inconclusive, TDP1 cell CPT 20.6µM
Cc1ccc(O)c(NC(=O)c2cccc(S(=O)(=O)N3CCCCC3)c2)c1	DT40 TDP1 no CPT inconclusive, TDP1 cell CPT inconclusive
c1coc(-c2nnc(-c3ccco3)nn2)c1	DT40 TDP1 no CPT 11.6µM, TDP1 cell CPT 5.8µM
O=C(C1=C[C@@H](c2ccc(C(F)(F)F)cc2)C[C@@H](OCCCCO)O1)N1CCN(Cc2ccc3c(c2)OCO3)CC1	DT40 TDP1 no CPT inconclusive, TDP1 cell CPT 18µM
COCC(=O)Nc1cc(C(=O)NC2CCc3ccccc32)c2c(c1)nc(-c1ccncc1)n2C (stereo unspecified)	DT40 TDP1 no CPT inconclusive (no result: HT1080-NT tox, KB-3-1 tox, HT1080 IDH1KD tx, KB-V1 MDR tox)
O=C(CSc1nnc(CNc2ccc(F)cc2)n1CC1CCCO1)N1CCOCC1 (stereo unspecified)	none
COc1cccc(CC(=O)NNC(=O)CN(C)S(=O)(=O)c2ccc(C)cc2)c1	none
O=C(CSc1nc2ccc(Nc3nc(N4CCOCC4)nc(N4CCOCC4)n3)cc2s1)N1CCOCC1	DT40 TDP1 no CPT 18µM, TDP1 cell CPT 21µM
CN1C[C@@H]2C(c3ccc(C(F)(F)F)cc3)C3(c4ccc(C#N)cc4)CC2(C3)[C@H]1c1ccccc1 (stereo partly specified)	DT40 TDP1 no CPT 23µM, TDP1 cell CPT 10µM
